This note sets out measurements from PubChem BioAssay (Tox21).

Each structure is given as a SMILES string. Records with an inconclusive call do not appear. Unmarked numbers belong to inactive results. Activity calls are given as the source filed them. Unless noted, the call rests on the fitted dose curve; in most records, active means well fitted curve in the direction sought with a large enough effect in the repeat runs; inconclusive means weak or mixed curves; inactive means no such curve, though single readings can be large; an effect the other way counts as inactive or inconclusive.

Test [1] in a line: qHTS assay to identify small molecule antagonists of the peroxisome proliferator-activated receptor delta (PPARd) signaling pathway - cell viability counter screen (AID 743213). Further: nearly all actives have a fitted effect of over 50% in size. Further: potency means the concentration at half of the fitted maximal effect. The method, boiled down: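 Agonist-stimulated (L165041, 300 nM final) HEK293H PPARd UAS-bla cells are exposed to compounds for 17 h at 37 C, and ATP-based luminescence (CellTiter-Glo) from the same wells reports cytotoxicity.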
(Quantitative high-throughput screening tests each substance at several concentrations.)

Test [2] addresses Peroxisome proliferator-activated receptor delta (Homo sapiens) (UniProt Q03181). Put plainly: qHTS assay to identify small molecule antagonists of the peroxisome proliferator-activated receptor delta (PPARd) signaling pathway (AID 743215; active means well fitted inhibition curve with a large enough effect in the signal ratio in the repeat runs, not every such curve was filed as active; the % refers to the signal ratio; further: series mostly up to about 62 µM; on the % scale 0 is the no-effect control and ±100 the full control effect). The method, boiled down:
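PPARd UAS-bla HEK293H cells were pre-incubated 5 h at 37 C, then given test compounds in DMSO plus agonist L165041 (300 nM final). After 17 h at 37 C, beta-lactamase FRET substrate was added; fluorescence read after 2 h at room temperature.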

Test [3] in a line: qHTS assay to identify small molecule agonists of the farnesoid-X-receptor (FXR) signaling pathway - cell viability counter screen (AID 743218). Further: nearly all actives have a fitted effect of over 45% in size. Further: potency means the concentration at half of the fitted maximal effect. In a few lines: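 FXR-UAS-bla HEK 293T cells, plated 5 h at 37 C, were exposed to compounds for 16 h at 37 C. CellTiter-Glo was then added to the same wells as the bla readout; luminescence read after 30 min at room temperature.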
The nature of test [4]: qHTS assay to identify small molecule antagonists of the farnesoid-X-receptor (FXR) signaling pathway - cell viability counter screen (AID 743221; active means well fitted cell-killing curve with a large enough effect in the repeat runs, not every such curve was filed as active; further: nearly all actives have a fitted effect of over 50% in size; further: potency means the concentration at half of the fitted maximal effect). In a few lines:
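Here viability was scored by luminescence after CellTiter-Glo addition to wells already read for beta-lactamase. Prior treatment: compound plus CDCA (50 uM final), 16 h, 37 C, HEK 293T FXR-bla cells.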

In test [5] the target is Vitamin D3 receptor (Homo sapiens) (UniProt P11473). Nature of the test: qHTS assay to identify small molecule agonists of the vitamin D receptor (VDR) signaling pathway (AID 743222; calls by dose curve; further: on the % scale 0 is the no-effect control and ±100 the full control effect). The method, boiled down:
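VDR-bla cells were plated 4 h at 37C/5% CO2, then exposed to compounds in DMSO for 16 h. After LiveBLAzer B/G FRET substrate addition and 2 h at room temperature, beta-lactamase reporter fluorescence was read.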

Test [6] shares this target. Put plainly: qHTS assay to identify small molecule antagonists of the vitamin D receptor (VDR) signaling pathway (AID 743223; active means well fitted inhibition curve with a large enough effect in the signal ratio in the repeat runs, not every such curve was filed as active; the % refers to the signal ratio; further: on the % scale 0 is the no-effect control and ±100 the full control effect). The method, boiled down:
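Inhibition of agonist-driven VDR signalling is scored in VDR-bla cells: 3 nM final 1alpha,25-dihydroxyvitamin D3 plus compound, 16 h at 37C, then beta-lactamase detection by FRET substrate fluorescence after 2 h.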

The nature of test [7]: qHTS assay to identify small molecule antagonists of the vitamin D receptor (VDR) signaling pathway - cell viability counter screen (AID 743225). Further: nearly all actives have a fitted effect of over 50% in size. Further: potency means the concentration at half of the fitted maximal effect. In a few lines:
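Compounds were pinned onto VDR-bla HEK 293T cells together with 1-alpha,25-dihydroxyvitamin D3 at 3 nM final. After 16 h at 37C and 5% CO2 plus the reporter readout, cell viability was measured by CellTiter-Glo luminescence (30 min, room temperature).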

Test [8] can be described thus: qHTS assay to identify small molecule agonists of the endoplasmic reticulum stress response signaling pathway (AID 1159516; active means well fitted activation curve with a large enough effect in the signal ratio in the repeat runs, not every such curve was filed as active; the % refers to the signal ratio; further: on the % scale 0 is the no-effect control and ±100 the full control effect). The method, boiled down:
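CellSensor ESRE-bla HeLa cells, carrying a beta-lactamase reporter driven by the ER stress response element, were plated overnight and exposed to compounds for 5 hr at 37 C. Reporter activity was read as FRET substrate fluorescence after 2 hr at room temperature.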

Test [9] in a line: qHTS assay to identify small molecule agonists of the endoplasmic reticulum stress response signaling pathway - cell viability counter screen (AID 1159517; calls by dose curve; further: series mostly up to about 61 µM; on the % scale 0 is the no-effect control and ±100 the full control effect; nearly all actives have a fitted effect of over 50% in size). The method, boiled down: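 ESRE-bla HeLa cells, 1,500 per well, seeded overnight then treated with compounds for 5 hr at 37 C. After the beta-lactamase read, viability in the same wells is measured by CellTiter-Glo luminescence after 30 min at room temperature.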

The nature of test [10]: qHTS assay to identify small molecule antagonists of the retinoid-related orphan receptor gamma (ROR-gamma) signaling pathway - cell viability counter screen (AID 1159520). Further: nearly all actives have a fitted effect of over 50% in size. Further: potency means the concentration at half of the fitted maximal effect. In a few lines: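 Tet-on ROR gamma CHO cells were given compounds for 2 hr, then doxycycline hyclate at 1 uM final, and incubated 16 hr at 37 C. Viability was measured as ATP content by CellTiter-Glo luminescence.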

The target in test [11] is Nuclear receptor ROR-gamma (Homo sapiens) (UniProt P51449). Put plainly: qHTS assay to identify small molecule antagonists of the retinoid-related orphan receptor gamma (ROR-gamma) signaling pathway (AID 1159521; further: nearly all actives have a fitted effect of over 50% in size; further: potency means the concentration at half of the fitted maximal effect). The method, boiled down:
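Test compounds were applied to Tet-on RORγ CHO cells 2 h ahead of doxycycline hyclate (1 uM final). Luciferase reporter activity was quantified by luminescence after 16 h at 37 C and 5% CO2.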

A short description of test [12]: qHTS assay to identify small molecule agonists of the AP-1 signaling pathway - cell viability counter screen (AID 1159525; calls by dose curve; further: nearly all actives have a fitted effect of over 55% in size). The method, boiled down: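 AP-1-bla ME-180 cells in Opti-MEM with 0.5% dialyzed FBS, compound exposure 5 h at 37 C in 15-point titration. Viability read in the same wells as ATP content by CellTiter-Glo luminescence, normalised to tetra-n-octylammonium bromide and DMSO controls.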

Test [13] in a line: qHTS assay to identify small molecule agonists of the AP-1 signaling pathway (AID 1159526; calls by dose curve; further: on the % scale 0 is the no-effect control and ±100 the full control effect).
Test [14] can be described thus: qHTS assay to identify small molecule agonists of the RXR signaling pathway - cell viability counter screen (AID 1159529). Further: nearly all actives have a fitted effect of over 50% in size. Further: potency means the concentration at half of the fitted maximal effect. In a few lines:
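Compounds dissolved in DMSO were pinned onto HEK 293T cells carrying a beta-lactamase reporter under RXR-alpha control and incubated 16 hr. Cytotoxicity was then quantified by CellTiter-Glo luminescence.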

Test [15] can be described thus: qHTS assay to identify small molecule agonists of the peroxisome proliferator-activated receptor delta (PPARd) signaling pathway - cell viability counter screen (AID 743211). Further: nearly all actives have a fitted effect of over 55% in size. Further: potency means the concentration at half of the fitted maximal effect. The method, boiled down: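 In the same wells used for beta-lactamase reporter measurement, cytotoxicity is scored by CellTiter-Glo. HEK293H PPARd-bla cells receive compound for 17 h at 37C following a 5 h settling period.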

Test [16] has as its target Bile acid receptor (Homo sapiens) (UniProt Q96RI1). Nature of the test: qHTS assay to identify small molecule antagonists of the farnesoid-X-receptor (FXR) signaling pathway (AID 743217; active means well fitted inhibition curve with a large enough effect in the signal ratio in the repeat runs, not every such curve was filed as active; the % refers to the signal ratio; further: on the % scale 0 is the no-effect control and ±100 the full control effect). In a few lines:
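FXR-UAS-bla HEK 293T cells pre-incubated 5 h at 37 °C, then exposed to compounds with chenodeoxycholic acid (50 uM final) for 16 h at 37 °C. Beta-lactamase reporter read by LiveBLAzer B/G FRET substrate fluorescence after 2 h at room temperature.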

The target is the same in test [17]. Nature of the test: qHTS assay to identify small molecule agonists of the farnesoid-X-receptor (FXR) signaling pathway (AID 743220; active means well fitted activation curve with a large enough effect in the signal ratio in the repeat runs, not every such curve was filed as active; the % refers to the signal ratio; further: on the % scale 0 is the no-effect control and ±100 the full control effect). In a few lines:
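Beta-lactamase reporter under UAS control in GeneBLAzer FXR HEK 293T cells (5000/well) measured with LiveBLAzer FRET substrate after 2 h at room temperature. Compound exposure lasted 16 h at 37C.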

The target of test [18] is Retinoic acid receptor RXR-alpha (Homo sapiens) (UniProt P19793). Put plainly: qHTS assay to identify small molecule agonists of the RXR signaling pathway (AID 1159527; calls by dose curve; further: on the % scale 0 is the no-effect control and ±100 the full control effect; nearly all actives have a fitted effect of over 35% in size). The method, boiled down: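 Using 9-cis retinoic acid as the reference agonist, chemicals were tested in HEK 293T cells […] for 16 hr; substrate loading lasted 2 hr at room temperature.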
Chain of Retinoic acid receptor RXR-alpha (Homo sapiens) (P19793 whole entry, looked up): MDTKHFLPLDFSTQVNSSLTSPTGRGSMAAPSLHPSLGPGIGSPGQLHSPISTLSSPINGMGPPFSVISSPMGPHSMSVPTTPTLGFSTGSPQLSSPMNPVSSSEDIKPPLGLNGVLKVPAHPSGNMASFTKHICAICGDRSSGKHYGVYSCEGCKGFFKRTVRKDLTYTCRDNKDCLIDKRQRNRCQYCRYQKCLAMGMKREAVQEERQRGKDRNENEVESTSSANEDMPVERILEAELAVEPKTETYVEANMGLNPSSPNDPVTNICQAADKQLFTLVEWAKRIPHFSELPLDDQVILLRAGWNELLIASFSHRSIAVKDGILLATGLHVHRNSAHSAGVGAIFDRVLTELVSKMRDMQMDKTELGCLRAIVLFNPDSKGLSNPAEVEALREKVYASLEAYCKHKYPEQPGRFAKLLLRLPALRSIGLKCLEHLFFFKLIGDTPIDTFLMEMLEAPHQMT

Test [19] is described as follows: qHTS assay to identify small molecule agonists of the vitamin D receptor (VDR) signaling pathway - cell viability counter screen (AID 743224). Further: nearly all actives have a fitted effect of over 50% in size. Further: potency means the concentration at half of the fitted maximal effect. The method, boiled down: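 VDR-bla cells were preincubated 4 h at 37C/5% CO2, then exposed to compounds for 16 h. After the 2 h room-temperature bla FRET read, CellTiter-Glo was added to the same wells and luminescence read after 30 min.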

The target in test [20] is Peroxisome proliferator-activated receptor delta (Homo sapiens) (UniProt Q03181). Put plainly: qHTS assay to identify small molecule agonists of the peroxisome proliferator-activated receptor delta (PPARd) signaling pathway (AID 743212; calls by dose curve; further: on the % scale 0 is the no-effect control and ±100 the full control effect). The method, boiled down:
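GeneBLAzer UAS-bla HEK293H cells carrying a PPARδ construct were exposed to compounds at 37 °C. Beta-lactamase activity was read by FRET fluorescence after 2 h at room temperature with LiveBLAzer B/G substrate.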

Chain of Bile acid receptor (Homo sapiens) (Q96RI1 whole entry, looked up): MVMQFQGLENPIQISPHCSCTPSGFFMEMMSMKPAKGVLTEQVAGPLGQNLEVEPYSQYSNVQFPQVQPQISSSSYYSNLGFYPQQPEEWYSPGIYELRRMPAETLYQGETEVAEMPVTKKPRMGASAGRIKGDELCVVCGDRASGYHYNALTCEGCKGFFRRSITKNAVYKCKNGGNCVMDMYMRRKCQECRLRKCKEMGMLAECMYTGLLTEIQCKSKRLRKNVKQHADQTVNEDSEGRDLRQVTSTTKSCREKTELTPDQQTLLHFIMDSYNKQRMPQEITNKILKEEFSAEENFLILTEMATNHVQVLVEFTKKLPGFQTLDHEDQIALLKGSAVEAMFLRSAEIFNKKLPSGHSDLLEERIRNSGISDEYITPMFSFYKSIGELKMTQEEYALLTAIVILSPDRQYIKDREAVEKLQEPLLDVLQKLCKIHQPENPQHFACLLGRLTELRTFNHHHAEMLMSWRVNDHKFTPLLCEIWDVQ
Chain of Peroxisome proliferator-activated receptor delta (Homo sapiens) (Q03181 whole entry, looked up): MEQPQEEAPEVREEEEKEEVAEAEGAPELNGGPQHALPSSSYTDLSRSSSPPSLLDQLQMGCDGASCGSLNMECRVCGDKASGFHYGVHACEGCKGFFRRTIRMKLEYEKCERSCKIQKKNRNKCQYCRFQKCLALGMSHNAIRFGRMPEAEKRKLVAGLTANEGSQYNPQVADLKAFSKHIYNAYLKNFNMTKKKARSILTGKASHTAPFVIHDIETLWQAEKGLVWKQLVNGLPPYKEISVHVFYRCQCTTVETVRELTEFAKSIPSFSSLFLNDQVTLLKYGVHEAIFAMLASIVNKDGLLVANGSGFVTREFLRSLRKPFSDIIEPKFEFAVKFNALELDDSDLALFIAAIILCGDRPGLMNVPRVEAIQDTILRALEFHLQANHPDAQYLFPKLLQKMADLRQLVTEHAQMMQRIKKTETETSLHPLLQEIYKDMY
Chain of Vitamin D3 receptor (Homo sapiens) (P11473 whole entry, looked up): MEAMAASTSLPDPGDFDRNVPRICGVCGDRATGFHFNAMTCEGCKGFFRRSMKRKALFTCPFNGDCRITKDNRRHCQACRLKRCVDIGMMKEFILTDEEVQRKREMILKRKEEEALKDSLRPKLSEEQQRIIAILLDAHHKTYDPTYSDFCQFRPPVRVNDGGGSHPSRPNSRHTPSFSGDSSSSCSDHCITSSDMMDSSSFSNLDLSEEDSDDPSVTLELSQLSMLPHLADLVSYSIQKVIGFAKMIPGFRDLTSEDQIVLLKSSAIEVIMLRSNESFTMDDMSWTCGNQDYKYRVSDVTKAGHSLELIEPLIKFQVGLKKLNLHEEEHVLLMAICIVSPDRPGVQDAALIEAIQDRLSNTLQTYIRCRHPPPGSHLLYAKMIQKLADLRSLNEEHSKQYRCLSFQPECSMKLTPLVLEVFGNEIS

On to `CCN1CCN(c2cc(-c3ccc(F)cc3)c3c(n2)CCCCCC3)CC1`, for which the Potency result in test [1], in test [2], in [3], in [4], in [5] and in test [6] was “inactive” throughout. For the same compound, the Potency result in [7], in [8] and in [9] was “inactive” throughout. Also, the activity, negative = cytotoxicity in test [10] was -5.78% [at 19 µM]. In addition, the activity change, negative = inhibition in test [11] was -6.23% [at 19 µM]. Besides, the viability change, negative = cytotoxic in test [12] is 3.9% [at 15.8 µM]. Further, in test [13], the activation is 6.74% [at 15.8 µM]. Besides, the activity change, negative = cytotoxicity in test [14] is -22.5% [at 15.8 µM].

Take `[O]=[Zr]`: the Potency result in test [15], in [1], in test [16], in test [3], in [17] and in test [4] was “inactive” throughout. The Potency entry in test [7], in [8], in test [9], in test [10], in test [12] and in [13] was “inactive” throughout. Further, the Potency result in test [18] and in test [14] was “inactive” in each case.

In the case of `CCN(CC)CCSC(=O)C(c1ccccc1)c1ccccc1`, the Potency result in test [4], in test [5], in test [6], in test [7], in test [8] and in test [9] was “inactive” each time. Further, the Potency entry in test [10], in [11], in [12] and in test [14] was “inactive” throughout.

`CNCC[C@H](Oc1cccc2ccccc12)c1cccs1`: the Potency was 6.68 µM (active) in test [15]; 5.31 µM (active) in test [1]; 6.68 µM (active) in test [3]; 11.9 µM (active) in [4]; 11.9 µM (active) in test [19]; 8.49 µM (active) in test [7]. In [14], the Potency is 23.9 µM (active). Further, the Potency result in test [8], in [9], in [10] and in test [12] was “inactive” in each case.

Consider `Cc1ccc2ccc3cccc4ccc1c2c34`, for which, in test [20], the call was inactive. Also, the Potency result in test [1], in test [2], in test [3], in test [17], in test [4] and in [19] was “inactive” each time. Besides, the Potency entry in test [8], in test [9], in [10], in test [12] and in test [13] was “inactive” throughout.

Consider `CN(C)c1ccc(N=Nc2ccccc2C(=O)O)cc1`, for which the compound was called inactive in test [20]. In addition, the Potency entry in test [4], in test [5], in test [19], in test [8] and in test [9] was “inactive” in each case. Further, the values for the Potency in [10] and in test [11] were 13.7 µM (active) and 12.2 µM (active), respectively.

Take `O=C(O)c1cccc(Cl)n1`: in test [20], the compound was called inactive. In addition, the Potency result in [3], in test [4], in test [8], in [9], in test [10] and in [12] was “inactive” throughout. Moreover, the Potency entry in test [13] and in test [14] was “inactive” throughout. The Potency in test [19] is 24.5 µM (active).

As to `CC(=O)Oc1ccc(C2(c3ccc(OC(C)=O)cc3)Oc3ccccc3NC2=O)cc1`, the compound was classed as inactive in test [20]. In addition, the Potency result in test [17], in test [4], in test [19], in [7], in test [8] and in [9] was “inactive” each time. Further, the Potency result in test [10], in test [13] and in test [14] was “inactive” throughout. Moreover, in [11], the Potency is 26.6 µM (active).

As to `O=C1Nc2ccc(Cl)cc2[C@@](C#CC2CC2)(C(F)(F)F)O1`, the compound was classed as inactive in [20]. The Potency entry in test [1], in test [2], in [3], in test [5], in test [6] and in [19] was “inactive” throughout. Further, the Potency result in [8], in test [9] and in test [11] was “inactive” throughout. In addition, the Potency in [10] is 29.8 µM (active).

As for `CC(C(O)c1ccccc1)N(C)CCOC(c1ccccc1)c1ccccc1` (centres undefined), the Potency in test [1] was 33.5 µM (active); in [3] it was 15 µM (active). In addition, the Potency entry in [2], in test [17], in test [5], in test [6], in test [8] and in [9] was “inactive” throughout.
